Screens deposited in PubChem BioAssay by The Scripps Research Institute Molecular Screening Center.
SMARCA2 activ: SMARCA2 (BRM) function activators, primary screen, cell-based, luminescence, high throughput; 370,000 compounds, 1% hits; AID 652017, 2013; MG213 cells, MMTV-luciferase reporter, dexamethasone, overnight; activation, % at 9.1 µM; in the data active means activation above about 7.8%;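 further: 0% = vehicle wells and 100% = reference activator wells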
hgDAF12 agonist: H. glycines DAF-12 receptor agonists, primary screen, cell-based, luminescence, HEK293, GAL4 fusion, UAS-luciferase. Nuclear hormone receptor DAF-12 (Heterodera glycines), GAL4 fusion. HEK293 GAL4-hgDAF12 UAS-luciferase reporter, agonist luminescence; normalized to butyrate control. activation, % at 6.8 µM. 370,000 compounds, 1.8% hits;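 active means activation above a cutoff set at the mean of all screened compounds plus 3 SD, cut at about 10% in these data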;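 further: 0% = DMSO wells and 100% = sodium butyrate wells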
DAX1 inh-1: DAX1 (NR0B1) inhibitors, primary screen, cell-based, HEK293, Gal4-DAX1, luciferase luminescence. Nuclear receptor subfamily 0 group B member 1 (Homo sapiens), P51843. HEK293 Gal4-DAX1 luciferase reporter. inhibition, % at 6.75 µM. 340,000 compounds, 0.99% hits;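 active means inhibition above the mean over all tested compounds plus 3 SD, cut at about 4.2% in these data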;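 further: 0% = DAX1-transfected cells with DMSO and 100% = empty-vector control cells with DMSO; inhibition shows as a rise in luminescence from relieved DAX1 repression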
ssDAF12 agonist: S. stercoralis DAF-12 nuclear receptor activators, primary screen, cell-based, luminescence, HEK293, GRIP1 co-expression, lit1-tk-luc | Nuclear hormone receptor DAF-12 (Strongyloides stercoralis) | HEK293 ssDAF-12/GRIP1 lit1-tk-luc reporter; % of 3 µM dafachronic acid response | activation, % at 6.8 µM | 370,000 compounds, 1% hits;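 active means activation above the mean over all tested compounds plus 3 SD, cut at about 0.9% in these data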;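 further: 0% = DMSO-only wells and 100% = 3 µM delta7-dafachronic acid wells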
DAX1 inh-2: DAX1 (NR0B1) inhibitors on StAR promoter, primary screen, cell-based, luminescence, SF-1 (NR5A1), full-length DAX-1 | HEK293T StAR-luciferase reporter, SF-1/DAX-1 repression relief | inhibition, % at 6.8 µM | 370,000 compounds, 1.1% hits;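 active means inhibition above the mean over all tested compounds plus 3 SD, cut at about 3.6% in these data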;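 further: 0% = DAX-1 cells with DMSO and 100% = cells lacking DAX-1 with DMSO; higher inhibition means more luminescence from relief of DAX-1 repression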
hcDAF12 agonist: H. contortus DAF-12 nuclear receptor activators, primary screen, cell-based, luminescence, HEK293, lit1-tk-luc reporter; HEK293 hcDAF-12 lit1-tk-luc reporter; 0% DMSO, 100% Δ7-dafachronic acid; activation, % at 6.8 µM; 370,000 compounds, 1.4% hits; AID 652067, 2013;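 active means activation above the mean of all tested compounds plus 3 SD, cut at about 5.5% in these data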;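 further: 100% = response to 3 µM Δ7-dafachronic acid high control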
LXRb hcDAF ctr: LXR agonists, Gal4 luciferase reporter, confirmation, counter-screen for hcDAF-12 agonist project, cell-based, luminescence, HEK293, H. contortus campaign; shares compounds with hcDAF12 agonist; HEK293 Gal4-LXR tk-luc reporter, 24 h; normalized: DMSO 0%, positive control 100%; activation, % at 6.8 µM; 3,400 tested, under 10 active; AID 743027, 2013;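 active means mean percent activation of the reporter above a cutoff set as the average over tested compounds plus their standard deviation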
Target sequence (P55055 whole entry, looked up, the tested form may be a part): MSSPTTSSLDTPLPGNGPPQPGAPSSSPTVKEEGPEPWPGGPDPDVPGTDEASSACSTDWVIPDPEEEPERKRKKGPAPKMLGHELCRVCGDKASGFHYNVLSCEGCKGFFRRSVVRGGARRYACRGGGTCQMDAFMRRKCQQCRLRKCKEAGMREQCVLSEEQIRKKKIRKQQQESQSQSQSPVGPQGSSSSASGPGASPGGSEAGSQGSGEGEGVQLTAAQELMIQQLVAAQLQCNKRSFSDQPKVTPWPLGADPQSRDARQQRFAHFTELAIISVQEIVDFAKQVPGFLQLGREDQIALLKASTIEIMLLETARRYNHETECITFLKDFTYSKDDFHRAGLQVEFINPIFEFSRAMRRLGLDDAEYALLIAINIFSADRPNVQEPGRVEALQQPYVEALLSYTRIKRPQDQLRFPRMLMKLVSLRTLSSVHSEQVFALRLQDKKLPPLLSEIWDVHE
hcDAF12 ag: H. contortus DAF-12 receptor agonists, confirmation, cell-based, luminescence, HEK293, lit1-tk-luc, triplicate. shares compounds with hcDAF12 agonist. HEK293 hcDAF-12 lit1-tk-luc reporter; % of Δ7-dafachronic acid response. activation, % at 6.8 µM. 3,400 compounds, 61% hits. AID 743032, 2013;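 active means mean activation across triplicate tests above the threshold derived from the earlier primary screen, cut at about 5.5% in these data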;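 further: 0% = DMSO only wells and 100% = 3 µM Δ7-dafachronic acid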
hgDAF12 conf: H. glycines DAF-12 receptor agonists, confirmation, cell-based, luminescence, HEK293, GAL4-LBD fusion | HEK293 GAL4-hgDAF12 luciferase reporter, agonist mode; percent of butyrate response | 3,300 compounds, 80% hits | activation, % at 6.8 µM | shares compounds with hgDAF12 agonist;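 active means mean activation over triplicate wells above the hit cutoff derived from the earlier primary screen, cut at about 11% in these data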;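 further: 0% = DMSO low control and 100% = 2 mM sodium butyrate high control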
LXR ag 2: LXR agonists, Gal4 luciferase reporter, confirmation, counter-screen for hgDAF-12 agonist project, cell-based, luminescence, HEK293, H. glycines campaign. shares compounds with hgDAF12 agonist. AID 743051, 2013. activation, % at 6.8 µM. 24 h. 3,300 tested, under 10 active;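 active means mean activation of the triplicate above a set limit carried over from the primary screen, none filed active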
Numbers without * were called inactive; / = not tested or not shown. In the library only some 4.8% were active in any assay of this set; here they are far more common.

SMILES	SMARCA2 activ	hgDAF12 agonist	DAX1 inh-1	ssDAF12 agonist	DAX1 inh-2	hcDAF12 agonist	LXRb hcDAF ctr	hcDAF12 ag	hgDAF12 conf	LXR ag 2
O=C(/C=C/c1ccc(O)cc1)c1ccccc1	6	9	3	-1	1	1	/	/	/	/
COCCNC(=O)c1c(N)[nH]c(C(=O)c2ccc(Br)cc2)c1-c1c(OC)ccc2ccccc12	/	2	/	-1	/	-2	/	/	/	/
CCCCC1=CC2=C(c3ccco3)C(=O)C(C)(OC(=O)c3ccc(OC)cc3)C(=O)C2=CN1CCCN(CC)CC (stereo not given)	-1	1	1	-2	0	-2	/	/	/	/
Cc1occc1C(=O)Nc1cccc(C(=O)O)c1	7	3	1	0	1	2	/	/	/	/
CCc1nnc(NC(=O)c2ccc3ccccc3n2)s1	4	14*	1	2.6*	3.9*	13*	1	15*	18*	1
Cc1nc(-c2coc3cc(OCC(=O)O)ccc3c2=O)cs1	0	3	-2	-1	0	-1	/	/	/	/
CCOc1ccsc1C(=O)NNC(=O)c1ccco1	1	0	0	-1	0	-1	/	/	/	/
COC(=O)c1ccc(C(=O)Nc2ccc3nc(-c4ccncc4)[nH]c3c2)cc1	-1	-3	0	-1	-1	-1	/	/	/	/
CN1C(=O)C2C=CC1C1C(=O)N(c3ccccc3)C(=O)C21 (stereo not given)	7	17*	4	1	4.0*	9.5*	1	6.2*	0	0
Cc1ccc(-c2csc(NC(=O)/C=C/c3ccco3)c2C(=O)O)cc1	6	14*	1	0	3	11*	1	6.0*	11*	1
Cc1ccc(NC(=O)c2ccc3ccccc3n2)nc1	1	16*	3	3.5*	3.8*	16*	2	17*	20*	1
Cc1ccc2nc(-c3ccc(NC(=S)NCC(C)(C)CN(C)C)cc3)sc2c1	7	18*	13*	0	4.0*	7.8*	1	4	13*	1
Cc1ccc2nc(-c3ccccc3)c(Cc3cccc(F)c3)n2c1	4	14*	/	1	2	8.7*	0	5	4	0
Cc1ccc(NC(=O)c2ccoc2C)cc1C	2	14*	0	0	3	6.9*	1	5	12*	0
Brc1ccccc1/C=N/Nc1ccc2ccccc2n1	0	25*	2	2.5*	3	11*	2	13*	22*	1
OC1=C(O)c2nc3cc(F)ccc3nc21	0	4	/	-1	0	5	/	/	/	/
C/C(=N\NC(=O)Cc1c[nH]c2ccccc12)c1ccc2ccccc2c1	7	2	-1	0	0	1	/	/	/	/
Cc1ccnc(Nc2nc3ccccc3o2)n1	3	21*	0	0	6.5*	10*	1	6.6*	10	1
Cc1nc(-c2coc3cc(O)c(C)cc3c2=O)cs1	4	13*	-2	1	2	10*	2	10.0*	15*	1
O=C(Nc1ccc(Cl)cc1)Nc1cccc2nsnc12	1	15*	2	1.3*	1	12*	1	11*	20*	1
Cn1c(NCc2c[nH]c3ccccc23)nc2ccccc21	2	16*	2	1.7*	2	16*	1	15*	25*	1
N#Cc1cccc(Cn2ccc3ccc(-c4ccc5ccn(Cc6cccc(C#N)c6)c5c4)cc32)c1	-1	0	/	-1	1	0	/	/	/	/
O=C(NC(=S)Nc1cnc2ccccc2c1)c1ccccc1	2	21*	5.9*	1.9*	4.2*	7.4*	1	6.6*	13*	1
CCOc1ccccc1-c1cc(NC)ncn1	1	-2	/	0	0	-2	/	/	/	/
Cc1cccc(NC(=S)c2nc3ccccc3s2)c1	5	13*	2	2.1*	2	8.8*	1	9.9*	16*	1
SMILES	SMARCA2 activ	hgDAF12 agonist	DAX1 inh-1	ssDAF12 agonist	DAX1 inh-2	hcDAF12 agonist	LXRb hcDAF ctr	hcDAF12 ag	hgDAF12 conf	LXR ag 2
Cc1cccc(N(C)C(=O)COc2cc(=O)n(C)c3ccccc23)c1	-1	-1	3	-1	-1	0	/	/	/	/
Cc1occc1C(=O)Nc1cccc2ccccc12	3	17*	4	1.1*	3.8*	6.7*	1	5.9*	21*	1
O=C(CN1C(=O)c2ccccc2S1(=O)=O)Nc1cccc(S(=O)(=O)N2CCOCC2)c1	-5	-2	-1	-1	-1	0	/	/	/	/
Nc1[nH]n(-c2ccccc2)c(=O)c1N=Nc1ccc(F)cc1	2	9	/	0	3	3	/	/	/	/
CCCCC(=O)Nc1cc2nn(-c3ccc(OC)cc3)nc2cc1C	3	5	-1	-1	1	1	/	/	/	/
CC12COC3(C(=O)Nc4ccc5ccccc5c4)CC1CCC32C (stereo not given)	4	19*	2	1.9*	2	7.3*	1	6.9*	16*	0
